Sampled rows, rich in hits. Any-hit rate of the full collection: about 4.6%.
D1 antag: antagonists of human D1 dopamine receptor; 360,000 compounds, 3.2% hits; AID 504652; activity change, negative = inhibition, % at 10 µM; P21728; HEK293 TREx D1 cells, calcium flux, dopamine EC80; hits give low values; in the data active = activity change below about -30%; note: % is set by controls: 0 for no effect and ±100 for the full control effect
Target sequence (P21728 whole entry, looked up): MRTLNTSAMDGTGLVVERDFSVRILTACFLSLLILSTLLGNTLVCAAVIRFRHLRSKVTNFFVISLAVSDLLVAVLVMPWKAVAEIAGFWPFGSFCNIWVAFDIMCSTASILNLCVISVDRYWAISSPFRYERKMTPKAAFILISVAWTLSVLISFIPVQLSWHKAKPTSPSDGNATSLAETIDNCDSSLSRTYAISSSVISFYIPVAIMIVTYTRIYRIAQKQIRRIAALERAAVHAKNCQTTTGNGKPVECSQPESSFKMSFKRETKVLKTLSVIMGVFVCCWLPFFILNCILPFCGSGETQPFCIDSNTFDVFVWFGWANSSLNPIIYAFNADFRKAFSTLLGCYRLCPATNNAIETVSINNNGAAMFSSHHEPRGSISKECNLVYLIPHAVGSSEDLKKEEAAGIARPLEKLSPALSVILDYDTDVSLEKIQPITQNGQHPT
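Antagonism measured as reduced calcium response to an EC80 dopamine addition following 180 s compound pre-read; cells were inducible HEK293 Trex D1 plated overnight at 30 C, read kinetically at 1 cycle/sec.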
Epigenetic derep: regulators of epigenetic silencing causing reporter derepression in mouse cells | murine LDR cells, GFP reporter derepression, 30 h | Potency, µM (series often up to 53.9 µM), inactives show top-dose GFP activation, hits mostly activators | 280,000 compounds, 0.2% hits | AID 1865; active = well fitted activation curve with a large enough effect; inconclusive = small, poorly fitted or top-dose-only effect; note: potency is the fitted concentration of half-maximal effect; % of control where 0% means no effect; nearly all actives have a fitted effect of over 60% in size
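Murine LDR cells carrying a silenced, genomically integrated CMV-driven GFP reporter were exposed to compound for 30 hours at 37 C. After PBS washes, GFP-positive cells (20–120 um objects) were counted by laser-scanning microplate cytometry.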
D1 agonist: activates the human D1 dopamine receptor. activation, % at 2 µM. 360,000 compounds, 1% hits. HEK293 T-REx D1 cells, calcium flux, agonist mode; note: 0% is about no effect
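Tetracycline-induced HEK293 TREx D1 cells, force-coupled to calcium signalling, were dye-loaded with a no-wash calcium kit. Compound was pin-added after a 10 s baseline. Fluorescence was read kinetically at 1 cycle/s for 180 s, with calcium rises flagged as agonism.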
TRHR agonist: activates the human TRH receptor. P34981. TRHR cells, calcium flux fluo-8, FDSS agonist mode. activation, % at 2 µM. 360,000 compounds, 0.18% hits; note: 0% is about no effect
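TRHR-expressing cells, plated overnight in medium with 10% serum, were loaded with fluo-8 calcium dye at room temperature. After a 10 s baseline, library compound was pin-added and calcium release was recorded kinetically (ex 480/em 530) as agonist response.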
TRHR enhancer: allosteric enhancers of human TRH receptor; TRHR cells, fluo-8 calcium fluorescence, EC20 TRH enhancement; 360,000 compounds, 0.66% hits; AID 493056; enhancement, % at 2 µM; P34981; in the data active = enhancement above about 30%; note: 0% is about no effect
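Enhancer read-out: after compound pinning and an initial kinetic agonist-mode read, an EC20 of TRH (10 nM final) was injected and fluo-8 calcium signal (Ex 480/Em 530) followed at 1 s/cycle for 100 cycles in TRHR-expressing cells.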
D1 PAM: potentiators of human D1 dopamine receptor. HEK293 TREx D1 cells, calcium flux, dopamine EC20 potentiation. AID 504651. P21728. potentiation, % at 10 µM. 360,000 compounds, 0.036% hits; in the data active = potentiation above about 30%; note: 0% is about no effect
An asterisk follows results filed as active; ? = inconclusive; / = not tested or not shown; ! = a repeat was not active; [ ] = another dose, or the depositor's remark. Cut-off read from the data, not from the text of the source, unless noted: active = activation above about 30%; inactive = the rest.

SMILES	D1 antag	Epigenetic derep	D1 agonist	TRHR agonist	TRHR enhancer	D1 PAM
O=C(Nc1cccnc1)c1ccc(COc2ccccc2Br)cc1	-69.3*	/	5.5	0.4	10.0	-3.0
Cc1cc(O)c(C(=O)c2cnc3c(c2)COc2ccccc2-3)cc1Cl	1.8	0.0%	0.1	-1.5	34.6*	-1.1
CN(CC(=O)Nc1ccccc1Cl)C(=O)Cn1cc(C(F)(F)F)cc(Cl)c1=O	-8.1	/	5.4	-0.1	-3.6	-3.6
COc1ccc2[nH]c(=O)c(CN(C(=O)c3cccnc3)c3ccccc3)cc2c1	0.7	0.0%	0.0	0.0	11.6	36.1*
COc1ccc(C(=O)c2sc(Nc3ccccc3)nc2N)cc1OC	5.7	/	1.3	0.4	32.7*	-2.4
O=C(NCCNC1CCC(c2ccccc2)CC1)c1ccc(F)cc1 (centres undefined)	-36.9*	-2.2%	51.9*	2.2	2.5	-9.9
CCn1ccc2cc(S(=O)(=O)N3CCCN(C(=O)Nc4ccc(C)c(F)c4)CC3)ccc21	-30.6*	0.0%	2.4	-0.4	-8.5	-3.4
Cc1ccc(OCCn2c(-c3ccc(Cl)cc3)nc3ccccc3c2=O)c(C)c1	5.8	0.2%	1.4	0.9	3.7	0.2
c1ccc(NC2=NCCN2CC2CCC2)cc1	-7.8	/	2.7	0.2	-0.2	-0.7
COC(=O)c1cn(Cc2ccc(C(F)(F)F)cc2)cc(F)c1=O	-30.9*	-0.1%	0.2	0.2	-7.9	-7.5
COC(=O)c1c(SC)nc2ccccc2c1OCc1ccccc1Cl	3.4	-3.7%	20.2	1.1	-1.3	1.0
COc1ccc(NC(=O)c2ccc(-c3ccccc3)cc2)cc1S(=O)(=O)N1CCOCC1	-30.2*	7.7%	6.2	0.5	-4.1	-5.1
Cc1cccc(N2CCN(C(=O)C3CCC(CNS(=O)(=O)c4cccs4)CC3)CC2)c1C (centres undefined)	-4.0	/	-3.1	-0.3	5.5	-0.9
Nc1c(C(=O)C2CC2)sc2nc(-c3cccs3)cc(C(F)(F)F)c12	-6.0	3.55µM*	173.5*	52.9*	9.5	0.4
CCc1ccccc1N(CC(=O)NCCc1ccccc1)C(=O)CCC(=O)Nc1ccccn1	-30.0*	/	39.8*	-0.9	-1.8	-12.0
CCOC(=O)c1cc(NC(=O)c2ccc(OC)cc2)c(=O)n2c1oc1ccc(Cl)cc12	-1.2	-0.1%	2.1	0.2	3.9	-8.0
COc1cc(/C=C2\SC(=S)N(NC(=O)c3cccc(O)c3)C2=O)ccc1O	8.1	/	110.0*	75.0*	9.0	-2.4
O=C(COC(=O)c1ccccc1O)NCCCc1ccccc1	-34.3*	-0.3%	1.8	-0.5	-0.4	-6.1
Cc1cc(C)n(-c2nc3cc(Cl)c(Cl)cc3nc2Nc2ccc(F)cc2C)n1	-9.0	0.4%	2.7	0.7	-4.4	-3.0
CCCCOc1ccc(Cn2c(=O)oc3ccccc32)cc1	-39.4*!	-4.4%	3.5	0.5	-4.2	-4.2
O=C(Nc1cc(Cl)cc(Cl)c1)c1ccc(F)c(S(=O)(=O)N2CCCCCC2)c1	8.2	0.0%	2.5	0.8	1.8	0.9
c1ccc(-c2nc(NCCCN3CCOCC3)c3ccccc3n2)cc1	7.8	-0.8%	4.3	0.3	-1.6	-8.6
O=C(Nc1cccc(C(F)(F)F)c1)c1cc(S(=O)(=O)N2CCCC2)c[nH]1	4.4	1.4%	1.0	0.4	-2.6	-3.1
COC(=O)C/C=C\[C@@H](C)[C@@H](/C=N\OC[C@@H](O)[C@H]1O[C@H]2OC(C)(C)O[C@H]2[C@@H]1O)NS(=O)(=O)c1ccc(C)cc1	/	1.1%[10.1 µM]	/	/	/	/
CCc1cccc(CC)c1NC(=O)C(CC)n1nc(C)n2c(cc3cc(C)ccc32)c1=O (centres undefined)	-20.8	-3.4%	4.7	-1.4	-2.4	3.5
SMILES	D1 antag	Epigenetic derep	D1 agonist	TRHR agonist	TRHR enhancer	D1 PAM
CCCCOc1ccc(Cn2c(=O)oc3ccc(C)cc32)cc1	-79.0*	-1.0%	11.7	2.6	-2.0	-7.7
O=C(O)c1ccc(-c2sc(Nc3ccccc3)n[n+]2-c2ccc(F)cc2)cc1	-9.4	/	2.3	0.4	-1.3	-3.1
CCCCCCc1cc2cc(S(=O)(=O)c3ccc(C)cc3)c(=O)oc2cc1O	-8.4	1.4%	27.4	29.5	47.3*	-7.1
C=CCc1ccccc1OCCSc1nc2ccc([N+](=O)[O-])cc2s1	-12.8	-3.2%	18.0	1.1	-1.9	1.4
Cc1ccc(-c2noc(-c3nnn(CC(=O)Nc4cccc(C(F)(F)F)c4)c3N)n2)cc1	11.3	-2.8%	2.3	0.5	6.2	-2.1
CCOc1cc(C(Nc2cc(C)ccn2)c2ccc3cccnc3c2O)ccc1OC (centres undefined)	-6.3	?	5.4	-0.9	41.0*	-4.2
CN(C)CC/C=C1\c2cc(F)ccc2CSc2ccccc21	-92.7*	5.1%	22.7	2.2	-1.4	-6.0
O=C1c2cccc([N+](=O)[O-])c2C(=O)N1c1c[nH]c(=O)[nH]c1=O	-11.0	0.0%	0.9	0.0	30.3*	1.3
COc1ccc(Cl)cc1C(=O)Nc1sc2c(c1C(=O)OC(C)C)CCCC2	-2.2	-0.8%	0.3	0.7	1.6	2.5
Cc1[nH]c2ccccc2c1-c1nc2ccccc2[nH]1	-77.0*	-1.0%	13.6	-0.6	6.8	-12.2
COC(=O)[C@@]1(Cc2ccc(F)cc2)[C@H]2c3cc(C(=O)N4CCCC4)n(Cc4c(CO)[nH]cc(C)c4=O)c3C[C@H]2CN1C(=O)c1ccccc1	/	-0.5%	/	/	/	/
COC(=O)c1ccccc1NC(=O)Cn1c(-c2nonc2N)nc2ccccc21	-67.5*	9.0%	0.4	-0.5	1.1	-10.4
O=C(Cn1ncc2c3ccccc3n(Cc3cccc(Cl)c3)c2c1=O)N1CCCCCC1	2.1	0.7%	14.2	0.7	-4.8	2.3
NCCC[C@@H](CC(=O)N[C@@H]1CCCC[C@H]1C(=O)N[C@H](CC(=O)N[C@@H](CCC(=O)O)CC(=O)O)Cc1ccccc1)NC(=O)C[C@H](CO)NC(=O)[C@@H]1CNCC[C@H]1N	/	-1.1%	/	/	/	/
CCOc1ccc(CCNC(=O)c2cc3sc(CC)cc3n2C)cc1OCC	-6.5	0.8%	1.5	-0.1	-0.3	-4.8
CCc1cccc(NC(=O)Nc2csc3c2CCCC3)c1	-30.4*	6.8%	14.6	0.0	13.7	-4.2
COc1ccc(C(=O)N/N=C/c2sc3ccccc3c2O)cc1	3.0	-1.8%	22.5	7.2	-3.2	-1.8
CCc1cccc(C)c1NC(=O)C(CC)n1ncn2c(cc3cc(C)ccc32)c1=O (centres undefined)	14.3	3.2%	3.2	0.0	2.4	6.2
Cc1ccc(C)c(N2CCN(C(=O)c3cc4c(=O)n(Cc5cccnc5)ccc4nc3C)CC2)c1	-8.2	0.0%	2.7	0.3	6.9	-6.3
COc1cc(OC)c(NC(=O)CSc2cc(=O)n(C)c3ccc(Cl)cc23)cc1Cl	5.2	2.2%	-0.4	-0.3	40.3*	5.4
O=C(c1ccccc1Br)N(Cc1ccccc1F)C1CCS(=O)(=O)C1 (centres undefined)	7.5	-1.9%	1.6	-0.1	0.3	-2.4
O=C(c1ccc2c(c1)OCO2)C1CCCN(Cc2cc(F)ccc2-n2cccn2)C1 (centres undefined)	-36.4*	1.1%	1.0	-1.1	-2.0	-9.6
CCOC(=O)/C=C/c1cc(F)c(S(=O)(=O)N2CCN(S(=O)(=O)c3ccc4c(c3)OCCO4)CC2)cc1F	-0.7	/	0.1	0.1	-3.0	-6.3
